# Results taken from ChEMBL document CHEMBL3433997, “St. Jude Leishmania screening dataset” (2016).
# What was measured:
# Type in all cases: functional
# [1] = molecular target: Solute carrier family 2, facilitated glucose transporter member 1 (Homo sapiens) (UniProt P11166); assay: ST_JUDE_LEISH: Cytotoxicity at 2uM final concentration against transgenic Leishmania Mexicana promastigotes LmGLUT1 that are glucose transport deficient and complemented with the human glucose transporter GLUT1. Activity is measured by DNA content using SYBR green in vitro
# Sequence of Solute carrier family 2, facilitated glucose transporter member 1 (Homo sapiens) (P11166 whole entry): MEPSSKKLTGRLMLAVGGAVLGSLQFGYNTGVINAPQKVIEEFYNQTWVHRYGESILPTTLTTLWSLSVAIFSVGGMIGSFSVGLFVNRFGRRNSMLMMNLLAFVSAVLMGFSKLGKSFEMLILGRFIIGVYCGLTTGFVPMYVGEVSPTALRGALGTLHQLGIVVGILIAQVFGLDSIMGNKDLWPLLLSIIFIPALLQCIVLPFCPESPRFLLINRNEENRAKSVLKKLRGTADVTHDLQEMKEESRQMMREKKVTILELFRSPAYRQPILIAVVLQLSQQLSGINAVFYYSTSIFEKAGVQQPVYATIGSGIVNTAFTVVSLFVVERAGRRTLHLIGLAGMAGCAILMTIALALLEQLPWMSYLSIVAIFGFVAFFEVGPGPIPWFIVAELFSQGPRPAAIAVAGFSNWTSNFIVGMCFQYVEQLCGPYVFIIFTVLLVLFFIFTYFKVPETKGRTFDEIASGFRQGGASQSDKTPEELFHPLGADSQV
# [2] = molecular target: Hexose transporter 1 (Plasmodium falciparum) (UniProt O97467); assay: ST_JUDE_LEISH: Cytotoxicity at 2uM final concentration against transgenic Leishmania Mexicana promastigotes LmPfHT that are glucose transport deficient and complemented with the Plasmodium falciparum hexose transporter. Activity is measured by DNA content using SYBR green in vitro
# [3] = molecular target: Glucose transporter (Leishmania mexicana) (UniProt O61059); assay: ST_JUDE_LEISH: Cytotoxicity at 2uM final concentration against transgenic Leishmania Mexicana promastigotes LmGT2 that are glucose transport deficient and complemented with the L. Mexicana glucose transporter 2. Activity is measured by DNA content using SYBR green in vitro
Structure (SMILES),inhibition [1],inhibition [2],inhibition [3]
CC(C)(C)c1ccc(CNCCOc2ccc(Nc3nnc(-c4ccc(-c5ncc[nH]5)cc4)o3)c3ccccc23)cc1,2.98%,2.75%,2.83%
COCc1ccccc1C(=O)NCCOc1cc(C)cc(C)c1,-0.29%,0.17%,-0.46%
COc1cccc(C(=O)NC(c2ccc(Cl)cc2Cl)c2cc(Cl)c3cccnc3c2O)c1 (stereo not drawn),0.8%,-0.13%,1.53%
Cc1nc2ccc(S(=O)(=O)Nc3ccc(C(=O)N[C@@H](CCC(=O)O)C(=O)O)cc3)cc2c(=O)[nH]1,0.38%,-1.45%,0.45%
O=C(Nc1ccc(-c2nc3ccccc3[nH]2)cc1)c1ccc(S(=O)(=O)N2CCc3ccccc32)cc1,2.92%,0.13%,3.39%
O=C(NCc1cccc(F)c1)Nc1ccc(-c2cccc(-c3nc4cc(F)ccc4[nH]3)c2)cc1,1.98%,1.08%,6.08%
CC(=O)Nc1ccc(C(=O)Nc2cccc(-c3cccc(-c4nc5ccccc5[nH]4)c3)c2)cn1,2.35%,-0.22%,1.34%
CC1(C)N=C(N)N=C(N)N1c1ccccc1,3.26%,3.47%,1.32%
Cc1[nH]cnc1Cc1ccc2c(c1O)c1ccccc1n2C,2.71%,-0.2%,-0.18%
FC(F)c1nc2ccccc2n1-c1nc(N2CCOCC2)nc(N2CCOCC2)n1,2.11%,2.9%,3.12%
CN(N=Cc1ccccc1)C(=N)NCCCC#Cc1cccc(CN2CCCC2)c1,11.4%,6.82%,1.72%
O=c1ccc(-c2nc3cc(Cl)c(Cl)cc3n2Cc2ccc(Cl)cc2Cl)c[nH]1,-0.54%,-0.54%,-0.93%
c1ccc2c(Nc3ccc(Oc4ccc(Nc5c6ccccc6nc6ccccc56)cc4)cc3)c3ccccc3nc2c1,2.32%,0.88%,-1.82%
COc1ccc2nc3cc(Cl)ccc3c(NCCCCN3CCNCC3)c2c1,6.28%,6.49%,3.51%
Cc1cc(NC(=O)NCCN2CCC(NS(=O)(=O)c3ccccc3Cl)C2)c2ccccc2n1 (stereo not drawn),-2.1%,1.02%,8.99%
Cc1cc(N2CCCN(CC3CCCCC3)CC2)nc(Nc2ccc(Br)cc2)n1,1.81%,6.86%,-2.12%
O=C(Nc1cccc(CN2CCN(C(=O)c3cccc(Cl)c3)CC2)c1)c1ccco1,-4.34%,0.58%,3.82%
O=C(CSc1nc(-c2ccccc2Cl)ns1)Nc1ccc2c(c1)OCO2,-0.52%,-0.45%,-1.67%

Structure (SMILES),inhibition [1],inhibition [2],inhibition [3]
CC(CN1CCN(C)CC1)C(=O)Nc1ccc(-c2cccc(-c3nc4cc(F)ccc4[nH]3)c2)cc1 (stereo not drawn),2.46%,2.1%,5.11%
COc1ccc(NC(C)C(=O)Nc2ccc(Br)cc2)cc1S(=O)(=O)N1CCCCC1 (stereo not drawn),-1%,1.34%,1.93%
COc1cc(F)c2ncc(Cl)c(CCN3CCC(NCc4ccc5c(n4)NC(=O)CS5)CC3)c2c1,8.34%,8.44%,-2.08%
O=C(Nc1ccnc(-c2cccnc2)n1)c1cc(C(F)(F)F)cc(C(F)(F)F)c1,-1.69%,0.27%,-3.85%
CC(=O)N(C)c1ccc(C(=O)Nc2cccc(-c3cccc(-c4nc5cccc(C)c5[nH]4)c3)c2)cc1,3.67%,3.97%,0.08%
Oc1ccccc1N1CCN(c2ccc(-c3nc4ccccc4[nH]3)cn2)CC1,2.48%,1.99%,0.57%
CC(C)[C@H](NC(=O)c1ccc(O)c(-c2ccc(Cl)c(Cl)c2)c1)C(=O)NCCN1CCCC1,-0.22%,-0.09%,0.36%
CN1CCN(c2ccnc3ccc(NC(=O)Nc4ccc5c(c4)CCC5=O)cc23)CC1,3.7%,2.43%,5.45%
O=C(Nc1ccc(-c2csc(-c3nc4ccccc4[nH]3)c2)cc1)Nc1ccc(F)c(F)c1F,0.67%,2.98%,2.02%
CCCNCc1ccc(-c2ccc(CN(CCOC)C(=O)CC3CCCC3=O)cc2)nc1 (stereo not drawn),0.55%,0.07%,-9.43%
OCCNc1nc(Nc2ccc(Cl)cc2)nc2ccccc12,6.17%,4.56%,1.54%
O=C(NCCCCN1CCC(c2ccc3c(c2OCc2ccccn2)CCCC3)CC1)c1ccc(NC(=O)c2ccc(Cl)cc2)cc1,2.21%,0.31%,2.55%
CCOc1cc2c(cc1S(=O)(=O)c1ccc(COc3ccc(C(F)(F)F)cc3)cc1)CCN(C)CC2,1.72%,3.79%,1.18%
COc1cc(Nc2ccnc3ccc(C(C)(C)C)cc23)cc(OC)c1OC,0.32%,0.17%,1.66%
CCNc1cc(C(=O)N[C@@H](Cc2ccccc2)[C@H](O)CNC(C)(C)CC(C)(C)C)c(F)c(N2CCCCS2(=O)=O)c1,-2.27%,-1.17%,-0.53%
OC(CNC1CCCCC1)Cn1c2ccccc2c2ccccc21 (stereo not drawn),9.36%,7.72%,3.35%
CC(C)(C)COc1ccc2c(N)n[nH]c2c1,-1.62%,-1.52%,-0.66%
Cc1ccc2nc(C)n(C3CCN(C(=O)Cc4ccc(F)c(F)c4)CC3)c2c1,2.56%,2%,2.78%
